Measurements: the supplement of paper PMC7530171
± gives the standard deviation.

system: THP-1 macrophages infected with Mycobacterium tuberculosis H37Rv; assay: intracellular M.tb growth inhibition relative to DMSO (0) and 4 uM bedaquiline (100); higher = stronger inhibition of intracellular bacterial growth; conditions: 10 µM; 4 days
Method: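 OICR kinase inhibitor library screened in duplicate at 10 uM against THP-1 macrophages (PMA-differentiated) infected with M. tuberculosis H37Rv-pTEC27 (tdTomato RFP), 4 days at 37 C. Rows with complete host cell loss (placeholder inhibition 0, cell loss 100) were removed.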

In order of rising “intracellular M.tb growth inhibition” value:
1. COC[C@H]1OC(=O)c2coc3c2[C@@]1(C)C1=C(C3=O)[C@@H]2CCC(=O)[C@@]2(C)C[C@H]1OC(C)=O [Wortmannin]  -159 ± 64%
2. COc1ccc2c(c1)/C(=C/c1cnc[nH]1)C(=O)N2  -99.5 ± 38%
3. O=C1NC(=O)c2c1c1c3ccccc3[nH]c1c1[nH]c3ccccc3c21 [Arcyriaflavin A]  -61.8 ± 87%
4. N#C/C(=C\c1ccc(O)c(O)c1)C(N)=S  -46 ± 15%
5. C/C(O)=C(\C#N)C(=O)Nc1cc(Br)ccc1Br  -33.5 ± 11%
6. Cc1ccccc1-n1c(Cn2cnc3c(N)ncnc32)nc2cccc(C)c2c1=O  -13.6 ± 20%
7. Cn1cc(C2=C(c3cn(C4CCN(Cc5ccccn5)CC4)c4ccccc34)C(=O)NC2=O)c2ccccc21 [Enzastaurin]  -5.94 ± 8.4%
8. CC(=O)c1c(O)c(C)c(O)c(Cc2c(O)c3c(c(C(=O)/C=C/c4ccccc4)c2O)OC(C)(C)C=C3)c1O [Rottlerin]  -0.827 ± 1.2%
9. NC(=S)N/N=C/c1coc2ccccc2c1=O.[Cl][Cu][Cl]  4.45 ± 6.8%
